The nature of experiment [1]: qHTS assay to identify small molecule antagonists of the estrogen receptor beta (ER-beta) signaling pathway - cell viability counter screen (AID 1259382).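 Note: HEK293T cells carrying ER-beta-UAS-bla reporter stimulated with estradiol; series mostly up to about 92 µM; nearly all actives have a fitted effect of over 55% in size.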 A digest of the protocol: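 HEK293T ER-beta-UAS-bla, 2% charcoal-stripped FBS; compounds + 1nM E2 16 hr 37C; CellTiter-Glo luminescence, 30 min RT.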
In experiment [2] the target is Estrogen receptor (Homo sapiens) (UniProt P03372). Briefly: qHTS assay to identify small molecule agonists of the estrogen receptor alpha (ER-alpha) signaling pathway in the presence of an antagonist (AID 1259383; calls by dose curve; note: top concentration of the series differs between compounds; nearly all actives have a fitted effect of over 15% in size). A digest of the protocol: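 ER-alpha agonism measured under antagonist challenge: 10.0nM ICI-182,780 (final) plus compound, 15 concentrations, 22hr, VM7Luc4E2 ERE-luciferase cells. Read by luminescence.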

Experiment [3] can be described thus: qHTS assay to identify small molecule agonists of the estrogen receptor alpha (ER-alpha) signaling pathway in the presence of an antagonist - cell viability counter screen (AID 1259386).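 Note: series mostly up to about 92 µM; cells exposed to compounds for 22 h at 37 °C before the viability read; nearly all actives have a fitted effect of over 30% in size.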 The gist of the method:
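Steps: 5-day stripped-FBS culture; seed and incubate 24hr; add ICI-182,780 (10.0nM final); pin 15-point compound titration; incubate 22hr at 37C; add CellTiter-Fluor at 21hr; read fluorescence.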

Experiment [4] addresses Progesterone receptor (Homo sapiens) (UniProt P06401). Briefly: qHTS assay to identify small molecule agonists of the progesterone receptor (PR) signaling pathway (AID 1346784; calls by dose curve; note: nearly all actives have a fitted effect of over 30% in size). A digest of the protocol: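 Compounds were tested for PR agonism in HEK 293T cells bearing a beta-lactamase gene under UAS control. Treatment lasted 16 hr at 37C; signal came from fluorescence of a FRET substrate.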

A short description of experiment [5]: qHTS assay to identify small molecule antagonists of the progesterone receptor (PR) signaling pathway - cell viability counter screen (AID 1346798). Note: nearly all actives have a fitted effect of over 50% in size. Note: potency is the fitted concentration of half-maximal effect. A digest of the protocol:
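Following a 4 hr attachment, PR-UAS-bla HEK293T cells in charcoal-stripped FBS medium were exposed to compounds with R5020 for 16 hr; CellTiter-Glo was added and luminescence read after 30 min at room temperature.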

The nature of experiment [6]: qHTS assay to identify small molecule agonists of the progesterone receptor (PR) signaling pathway - cell viability counter screen (AID 1346799; calls by dose curve; note: nearly all actives have a fitted effect of over 45% in size; note: potency is the fitted concentration of half-maximal effect). The gist of the method:
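Here, 3,000 PR-UAS-bla HEK293T cells per well were treated with compounds for 16 hr after a 6 hr preincubation at 37C and 5% CO2; cell viability is the CellTiter-Glo luminescence signal.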

A short description of experiment [7]: qHTS assay to identify small molecule antagonists of the TGF-beta/Smad signaling pathway - cell viability counter screen (AID 1346824). Note: nearly all actives have a fitted effect of over 50% in size. The gist of the method: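 SBE-bla HEK 293T cells were plated overnight at 37 C, then given compounds in DMSO plus TGF-beta1 (added as 0.25 ng/mL solution) for 5 hr. After the bla read, CellTiter-Glo was added to the same wells and luminescence read after 30 min at room temperature.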

Experiment [8] in a line: qHTS assay to identify small molecule agonists of the TGF-beta/Smad signaling pathway - cell viability counter screen (AID 1346829). Note: top concentration of the series differs between compounds; nearly all actives have a fitted effect of over 45% in size. A digest of the protocol:
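Tox21 qHTS format: SBE-bla HEK 293T cells treated with DMSO-dissolved compounds for 5 hr; CellTiter-Glo luminescence after 30 min at room temperature.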

Experiment [9] can be described thus: qHTS assay to identify small molecule agonists of the TGF-beta/Smad signaling pathway (AID 1346859; active = well fitted activation curve with a large enough effect in the signal ratio in the repeat runs, not every such curve was filed as active; the % refers to the signal ratio; note: series mostly up to about 77 µM). A digest of the protocol:
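Each well held 4,000 SBE-bla HEK 293T cells incubated overnight before compound addition; 5 hr later the cleavable FRET substrate went on for 2 hr at room temperature, and fluorescence was read at two emissions.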

The target of experiment [10] is Thyrotropin-releasing hormone receptor (Homo sapiens) (UniProt P34981). Briefly: qHTS assay to identify small molecule antagonists of the thyrotropin-releasing hormone receptor (TRHR) signaling pathway (AID 1346877; active = well fitted inhibition curve with a large enough effect in the repeat runs, not every such curve was filed as active; note: series mostly up to about 51 µM). A digest of the protocol: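 Human TRHR in HEK293 cells; inhibition of the intracellular calcium rise triggered by 1 nM TRH was followed by fluorescence over 3 min. Compounds were run at 15 concentrations, three replicates each.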

Experiment [11] has the same target. Briefly: qHTS assay to identify small molecule agonists of the thyrotropin-releasing hormone receptor (TRHR) signaling pathway (AID 1346891; calls by dose curve; note: series mostly up to about 58 µM). A digest of the protocol: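 Screening of agonists relied on calcium signalling in HEK293 cells expressing human TRHR: dye loading 2 h at 37 °C preceded compound addition and a 3-min fluorescence time course.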
Experiment [12] is described as follows: Human pregnane X receptor (PXR) small molecule agonists, qHTS cell viability counter screen (AID 1346977). Note: nearly all actives have a fitted effect of over 50% in size. A digest of the protocol:
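Tox21 qHTS format; PXR-Luc HepG2, 2,000/well, charcoal-stripped FBS 5%. Cpd exposure 24hr. Read: CellTiter-Fluor fluorescence, multiplexed with luciferase.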

Experiment [13] in a line: Caspase-3/7 induction in HepG2 cells by small molecules, qHTS assay (AID 1346978). Note: nearly all actives have a fitted effect of over 15% in size. The gist of the method:
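Wild-type HepG2 cells (2,000/well) were settled 5 h at 37 C, 5% CO2, then exposed to compounds in DMSO for 17 h. Caspase-3/7 activity was read by luminescence 30 min after adding Caspase-Glo 3/7 reagent at room temperature.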

Experiment [14] is described as follows: Caspase-3/7 induction in CHO-K1 cells by small molecules, qHTS cell viability counter screen (AID 1346979). Note: nearly all actives have a fitted effect of over 35% in size. The gist of the method:
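CellTiter-Fluor viability check, qHTS format: wild-type CHO-K1, 16hr compound treatment, 1hr reagent incubation, fluorescence read.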

Experiment [15] is described as follows: Caspase-3/7 induction in CHO-K1 cells by small molecules, qHTS assay (AID 1346980). Note: nearly all actives have a fitted effect of over 15% in size. A digest of the protocol:
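Wild-type cells were seeded at 1,500 per well and settled 5 hr at 37 C, 5% CO2, then exposed to DMSO-dissolved compounds for 17 hr. Caspase-Glo 3/7 reagent was added, and luminescence was read after 30min at room temperature.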

Experiment [16] can be described thus: Caspase-3/7 induction in HepG2 cells by small molecules, qHTS cell viability counter screen (AID 1346981). Note: series mostly up to about 92 µM; nearly all actives have a fitted effect of over 30% in size. A digest of the protocol: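 The parent HepG2 line is plated at 2,000 cells per well and rested 5 hr before compound pinning from DMSO stocks. Following a 16-hr treatment at 37 C, a fluorogenic live-cell substrate (CellTiter-Fluor) reports viability after 1 hr.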

Experiment [17] addresses Nuclear receptor subfamily 1 group I member 2 (Homo sapiens) (UniProt O75469). Description: Human pregnane X receptor (PXR) small molecule agonists, qHTS assay (AID 1346982). Note: nearly all actives have a fitted effect of over 35% in size. A digest of the protocol: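 After plating in 5% charcoal-stripped FBS and a 5 hr rest, PXR-Luc HepG2 cells received compounds in DMSO. Following 24 hr at 37 C, ONE-Glo was added and light output read.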

For experiment [18], the target named is Progesterone receptor (Homo sapiens) (UniProt P06401). Briefly: qHTS assay to identify small molecule antagonists of the progesterone receptor (PR) signaling pathway (AID 1346795; active = well fitted inhibition curve with a large enough effect in the signal ratio in the repeat runs, not every such curve was filed as active; the % refers to the signal ratio). A digest of the protocol: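 In HEK293T cells bearing the PR-UAS-bla reporter, compound effects on promegestone-driven (1 nM) beta-lactamase expression are assessed after 16 hr using a fluorescent FRET substrate incubated 2 hr at room temperature.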

The nature of experiment [19]: qHTS assay to identify small molecule agonists or antagonists of the thyroid stimulating hormone receptor (TSHR) signaling pathway - wild type cell line counter screen (AID 1259384; calls by dose curve). The gist of the method:
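Wild-type HEK293 cells were plated 18 h at 37 C/5% CO2, pin-dosed with compound plus Ro20-1724 medium, held 30 min at room temperature, then given cAMP-d2 and anti-cAMP-cryptate; fluorescence was read after 1 h. Fifteen concentrations, triplicate.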

The target in experiment [20] is Thyrotropin receptor (Homo sapiens) (UniProt P16473). Description: qHTS assay to identify small molecule antagonists of the thyroid stimulating hormone receptor (TSHR) signaling pathway (AID 1259385; calls by dose curve; note: nearly all actives have a fitted effect of over 20% in size). A digest of the protocol:
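TSHR-HEK293 cells were plated and held 18 h at 37C/5% CO2, then given compound plus Ro20-1724 and stimulated with TSH at 1.5 ng/mL final. After 30 min at room temperature, cAMP was detected with cAMP-d2/anti-cAMP-cryptate (1 h) by fluorescence.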

For 8 compounds, outcome and Potency results are on record in PubChem BioAssay (Tox21).

A number with no mark means an inactive call. Results filed as inconclusive are left out. Active and inactive are the calls of the source. Unless noted, calls come from the whole dose curve; as a rule, active = well fitted curve in the direction sought with a large enough effect in the repeat runs; inconclusive = weak or mixed curves; inactive = no such curve, though single readings can be large; an effect the other way counts as inactive or inconclusive.

Sequence of Thyrotropin-releasing hormone receptor (Homo sapiens) (P34981 whole entry, looked up): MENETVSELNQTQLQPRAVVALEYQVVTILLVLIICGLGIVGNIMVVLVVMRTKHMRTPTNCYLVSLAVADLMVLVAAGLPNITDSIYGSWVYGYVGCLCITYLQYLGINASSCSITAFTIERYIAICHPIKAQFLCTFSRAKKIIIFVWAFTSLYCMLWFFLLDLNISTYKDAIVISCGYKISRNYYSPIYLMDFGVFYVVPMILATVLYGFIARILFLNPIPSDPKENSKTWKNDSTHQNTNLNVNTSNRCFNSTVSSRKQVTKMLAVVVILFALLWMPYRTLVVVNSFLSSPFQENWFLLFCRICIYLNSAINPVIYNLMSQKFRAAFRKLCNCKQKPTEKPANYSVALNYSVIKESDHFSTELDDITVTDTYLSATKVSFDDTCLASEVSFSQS
Sequence of Progesterone receptor (Homo sapiens) (P06401 whole entry, looked up): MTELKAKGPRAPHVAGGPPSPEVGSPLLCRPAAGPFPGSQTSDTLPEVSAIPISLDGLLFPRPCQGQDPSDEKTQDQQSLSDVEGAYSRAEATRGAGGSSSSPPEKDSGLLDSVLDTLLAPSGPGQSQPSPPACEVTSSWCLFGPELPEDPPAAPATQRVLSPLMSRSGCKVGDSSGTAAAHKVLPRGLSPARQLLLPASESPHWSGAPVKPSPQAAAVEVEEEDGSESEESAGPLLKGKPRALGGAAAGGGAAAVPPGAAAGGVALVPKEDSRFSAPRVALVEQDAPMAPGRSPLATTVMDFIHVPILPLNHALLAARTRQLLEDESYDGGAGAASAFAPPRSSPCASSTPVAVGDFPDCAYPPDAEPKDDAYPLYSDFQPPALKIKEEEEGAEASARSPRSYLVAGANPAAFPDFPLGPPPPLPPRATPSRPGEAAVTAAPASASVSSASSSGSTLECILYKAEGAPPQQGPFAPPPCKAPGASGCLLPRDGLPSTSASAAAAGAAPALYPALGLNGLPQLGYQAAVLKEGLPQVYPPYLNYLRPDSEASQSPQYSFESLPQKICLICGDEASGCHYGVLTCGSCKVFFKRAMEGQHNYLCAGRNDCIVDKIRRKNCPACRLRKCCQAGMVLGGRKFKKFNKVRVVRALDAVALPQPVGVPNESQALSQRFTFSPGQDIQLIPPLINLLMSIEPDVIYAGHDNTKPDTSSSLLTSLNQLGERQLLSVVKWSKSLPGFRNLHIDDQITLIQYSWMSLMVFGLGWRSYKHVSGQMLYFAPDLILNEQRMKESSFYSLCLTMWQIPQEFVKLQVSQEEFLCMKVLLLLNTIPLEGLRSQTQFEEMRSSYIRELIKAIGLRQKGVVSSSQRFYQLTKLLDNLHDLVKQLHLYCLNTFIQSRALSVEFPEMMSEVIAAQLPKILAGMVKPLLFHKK
Sequence of Nuclear receptor subfamily 1 group I member 2 (Homo sapiens) (O75469 whole entry, looked up): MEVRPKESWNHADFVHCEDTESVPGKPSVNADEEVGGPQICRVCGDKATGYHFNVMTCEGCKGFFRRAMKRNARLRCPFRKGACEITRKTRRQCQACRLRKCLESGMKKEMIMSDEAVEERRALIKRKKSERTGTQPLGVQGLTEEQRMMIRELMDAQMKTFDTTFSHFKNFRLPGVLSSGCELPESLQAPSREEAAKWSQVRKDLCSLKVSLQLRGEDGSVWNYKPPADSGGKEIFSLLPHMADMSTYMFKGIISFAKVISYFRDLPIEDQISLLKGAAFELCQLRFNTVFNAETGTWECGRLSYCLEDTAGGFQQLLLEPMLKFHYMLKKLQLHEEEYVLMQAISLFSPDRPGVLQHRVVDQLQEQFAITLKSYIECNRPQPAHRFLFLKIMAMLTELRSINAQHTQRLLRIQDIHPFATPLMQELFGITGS
Sequence of Estrogen receptor (Homo sapiens) (P03372 whole entry, looked up): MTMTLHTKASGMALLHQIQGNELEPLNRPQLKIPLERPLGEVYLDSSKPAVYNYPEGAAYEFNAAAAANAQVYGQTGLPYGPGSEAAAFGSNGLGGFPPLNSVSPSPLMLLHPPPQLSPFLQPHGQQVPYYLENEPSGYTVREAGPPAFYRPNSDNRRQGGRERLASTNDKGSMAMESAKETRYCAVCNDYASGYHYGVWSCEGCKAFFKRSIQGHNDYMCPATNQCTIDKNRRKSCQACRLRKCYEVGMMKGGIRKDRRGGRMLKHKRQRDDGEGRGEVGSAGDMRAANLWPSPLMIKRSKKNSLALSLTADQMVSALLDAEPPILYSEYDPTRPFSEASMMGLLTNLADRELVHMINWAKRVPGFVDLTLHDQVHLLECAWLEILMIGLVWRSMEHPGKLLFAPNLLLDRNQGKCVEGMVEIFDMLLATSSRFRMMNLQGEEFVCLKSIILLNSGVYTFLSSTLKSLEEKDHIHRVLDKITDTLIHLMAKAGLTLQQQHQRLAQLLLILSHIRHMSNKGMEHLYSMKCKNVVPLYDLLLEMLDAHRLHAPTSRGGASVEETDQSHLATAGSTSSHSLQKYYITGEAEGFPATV
Sequence of Thyrotropin receptor (Homo sapiens) (P16473 whole entry, looked up): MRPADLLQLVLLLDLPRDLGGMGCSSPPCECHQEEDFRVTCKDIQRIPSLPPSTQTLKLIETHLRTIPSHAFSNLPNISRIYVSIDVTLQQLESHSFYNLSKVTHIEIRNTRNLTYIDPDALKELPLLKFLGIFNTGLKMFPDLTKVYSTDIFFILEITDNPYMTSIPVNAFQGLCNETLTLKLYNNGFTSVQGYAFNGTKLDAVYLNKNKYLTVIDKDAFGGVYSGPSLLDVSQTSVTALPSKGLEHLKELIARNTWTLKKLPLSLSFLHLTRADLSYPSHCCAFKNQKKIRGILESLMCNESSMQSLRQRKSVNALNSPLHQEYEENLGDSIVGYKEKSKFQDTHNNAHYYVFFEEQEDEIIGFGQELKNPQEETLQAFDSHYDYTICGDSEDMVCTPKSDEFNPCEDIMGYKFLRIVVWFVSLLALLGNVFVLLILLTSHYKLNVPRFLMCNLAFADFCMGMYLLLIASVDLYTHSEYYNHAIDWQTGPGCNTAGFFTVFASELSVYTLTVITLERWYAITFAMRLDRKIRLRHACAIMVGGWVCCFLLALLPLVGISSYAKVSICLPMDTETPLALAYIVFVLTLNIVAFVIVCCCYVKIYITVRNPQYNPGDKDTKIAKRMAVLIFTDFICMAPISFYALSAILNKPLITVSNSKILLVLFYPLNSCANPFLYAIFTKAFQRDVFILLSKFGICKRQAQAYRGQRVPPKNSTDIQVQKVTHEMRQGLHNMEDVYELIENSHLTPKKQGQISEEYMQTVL

Turning to `CC(C)(C)NCCO`, the call in experiment [1], in [2], in [7], in experiment [8], in experiment [9] and in experiment [10] was inactive. The outcome in experiment [11], in experiment [13] and in experiment [15] was inactive. Further, the Potency entry in experiment [3], in [4], in [12], in experiment [14], in [16] and in experiment [17] was “inactive” throughout. Besides, the figures for the Potency in experiment [5] and in [6] were 30.6 µM (active) and 48.6 µM (active), respectively.
Turning to `OC(CCN1CCCCC1)(c1ccccc1)c1ccccc1`, the call in experiment [1], in [2], in experiment [7], in [8], in [9] and in experiment [10] was inactive. Besides, the call in experiment [11], in [13] and in experiment [15] was inactive. Besides, the Potency entry in experiment [18], in experiment [5], in [6], in [14], in experiment [16] and in experiment [17] was “inactive” in each case.
Consider `CCCCCCCCCCCCOC(C)=O`, for which the compound was classed as inactive in experiment [1], in experiment [2], in [19], in experiment [7], in experiment [8] and in [9]. Moreover, the result in experiment [10], in [11], in [13] and in experiment [15] was inactive. In addition, the Potency result in experiment [4], in experiment [5], in experiment [6], in [12], in experiment [14] and in [16] was “inactive” in each case. The Potency entry in [17] was “inactive”.
Take `CC(CC(=O)O)CC(C)(C)C` (configuration not stated): the call in experiment [1], in experiment [2], in [7], in experiment [8], in [9] and in [10] was inactive. The compound was classed as inactive in [11], in experiment [13] and in [15]. Besides, the Potency entry in [3], in experiment [4], in experiment [18], in [6], in [12] and in experiment [14] was “inactive” each time. The Potency result in experiment [16] and in [17] was “inactive” throughout.
As for `O=C(c1ccc2c(c1)C(=O)OC2=O)c1ccc2c(c1)C(=O)OC2=O`, the outcome in experiment [1], in experiment [19], in experiment [20], in [7], in experiment [8] and in experiment [9] was inactive. Moreover, the call in [10], in experiment [11] and in [15] was inactive. Further, the Potency result in experiment [3], in experiment [4], in experiment [18], in experiment [5], in [6] and in experiment [12] was “inactive” throughout. Also, the Potency result in experiment [14], in [16] and in experiment [17] was “inactive” in each case.
For `Cc1c(C(C)C)c(=O)n(-c2ccccc2)n1C`, the call in experiment [1], in experiment [2], in [7], in [8], in [9] and in experiment [13] was inactive. Further, the compound was called inactive in experiment [15]. For the same compound, the Potency entry in [4], in experiment [5], in experiment [6], in experiment [12], in experiment [14] and in [16] was “inactive” throughout. Further, in experiment [17], the Potency result was “inactive”.
As to `CCC(CO)CO`, the compound was classed as inactive in experiment [1], in [2], in [7], in experiment [8], in experiment [9] and in experiment [10]. Besides, the compound was called inactive in experiment [11], in [13] and in experiment [15]. For the same compound, the Potency entry in [3], in experiment [4], in experiment [18], in [5], in experiment [6] and in [12] was “inactive” each time. Besides, the Potency result in experiment [14], in experiment [16] and in experiment [17] was “inactive” each time.
In the case of `CCC(=O)c1ccc(O)cc1`, the call in experiment [1], in [2], in experiment [7], in [8], in [9] and in experiment [10] was inactive. Further, the compound was called inactive in experiment [11] and in experiment [13]. For the same compound, the Potency result in experiment [3], in experiment [4], in experiment [18], in experiment [5], in experiment [6] and in experiment [12] was “inactive” each time. Also, the Potency result in experiment [14] and in [17] was “inactive” each time.
